Compounds with a hit are over-represented: about 9% of the library has one in this group of screens.
G9a inh: blocks human histone lysine methyltransferase G9a; Q96KQ7; G9a H3K9 monomethylation, AlphaScreen, 2 h; Potency, µM (titrated, usually from 102 µM), inactives show at the highest dose activity, negative = inhibition, most hits filed as inhibitors; actives 8.8% (n = 350,000); note: % is set by controls: 0 for no effect and ±100 for the full control effect; nearly all actives have a fitted effect of over 75% in size
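G9a (20 nM) preincubated 15 min RT with compounds, then 500 nM biotinylated H3K9 peptide and 20 uM SAM added; 2 h RT reaction. Monomethyl-H3K9 product detected by AlphaScreen with anti-H3K9me1 antibody, streptavidin donor and anti-rabbit IgG acceptor beads.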
ALOX12 inh: blocks human arachidonate 12S-lipoxygenase. P18054. purified 12hLO, xylenol orange hydroperoxide absorbance. Potency, µM (highest dose often 108 µM), without a hit: at the top dose activity change, negative = inhibition, usual class: inhibitors. actives 1.1% (n = 580,000). AID 1671190; note: % is set by controls: 0 for no effect and ±100 for the full control effect
Target sequence (P18054 whole entry, looked up): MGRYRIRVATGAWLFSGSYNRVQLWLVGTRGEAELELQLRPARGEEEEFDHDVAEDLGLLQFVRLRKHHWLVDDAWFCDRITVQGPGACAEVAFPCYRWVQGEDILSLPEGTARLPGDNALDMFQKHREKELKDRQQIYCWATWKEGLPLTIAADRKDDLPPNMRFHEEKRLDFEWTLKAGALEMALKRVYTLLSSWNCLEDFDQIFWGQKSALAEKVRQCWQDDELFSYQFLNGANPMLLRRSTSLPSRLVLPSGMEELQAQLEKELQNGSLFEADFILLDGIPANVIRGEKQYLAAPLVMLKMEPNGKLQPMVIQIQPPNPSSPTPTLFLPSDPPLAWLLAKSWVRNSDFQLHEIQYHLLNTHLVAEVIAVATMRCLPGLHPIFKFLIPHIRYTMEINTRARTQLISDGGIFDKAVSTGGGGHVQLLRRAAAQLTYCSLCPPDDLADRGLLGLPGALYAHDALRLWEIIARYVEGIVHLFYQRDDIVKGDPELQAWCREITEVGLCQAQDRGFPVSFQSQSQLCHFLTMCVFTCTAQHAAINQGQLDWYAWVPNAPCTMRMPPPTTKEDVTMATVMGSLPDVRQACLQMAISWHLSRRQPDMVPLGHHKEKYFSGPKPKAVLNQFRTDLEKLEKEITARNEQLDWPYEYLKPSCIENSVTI
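Hydroperoxide product was detected by ferrous iron/xylenol orange as the 573 to 405 nm absorbance ratio. Arachidonic acid at 40 uM (final) was turned over for 30 min at room temperature by 150 nM human 12hLO, pH 7.0 Hepes buffer, after 15 min compound preincubation.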
JMJD2A Tudor: blocks the human JMJD2A Tudor domain | O75164 | AlphaScreen JMJD2A-Tudor / H3K4me3 peptide binding | Potency, µM (highest dose often 114 µM), inactives show at the highest dose activity change, negative = inhibition, actives largely listed as inhibitors | actives 4.4% (n = 390,000) | AID 504339; note: % is set by controls: 0 for no effect and ±100 for the full control effect; nearly all actives have a fitted effect of over 50% in size
PLK1 PBD inh: inhibitors of human PLK1 polo-box domain binding | actives 2.8% (n = 360,000) | Plk1 PBD binding of FITC phosphopeptide, fluorescence polarization | AID 720504 | Potency, µM, for the others: max response, negative = inhibition, actives largely listed as inhibitors; note: series mostly up to about 57 µM; % is set by controls: 0 for no effect and ±100 for the full control effect; nearly all actives have a fitted effect of over 65% in size
BAZ2B inh: blocks human BAZ2B; Q9UIF8; AlphaScreen BAZ2B-H3K14Ac peptide displacement; Potency, µM (highest dose often 114 µM), without a hit: at the top dose activity change, negative = inhibition, most hits filed as inhibitors; actives 4.4% (n = 360,000); note: % is set by controls: 0 for no effect and ±100 for the full control effect; nearly all actives have a fitted effect of over 60% in size
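Inhibition is scored as reduced AlphaScreen emission. The BAZ2B/b-H3(5-23)K14Ac complex (50 nM each) in PBS pH 7.4, 0.01% Tween-20 meets compound (up to 110 uM) for 30 min at RT before bead addition.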
HP1b binding inh: inhibitors of HP1-beta chromodomain binding to methylated histone tails; P83916; AlphaScreen HP1-beta / biotin-H3K9me3 peptide binding; Potency, µM (top dose mostly 114 µM), inactives show top-dose activity change, negative = inhibition, hits mostly inhibitors; actives 0.56% (n = 390,000); AID 540317; note: nearly all actives have a fitted effect of over 70% in size
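Compound inhibition of the preformed complex between 50 nM HP1-beta and 50 nM biotinylated H3K9me3 peptide was read by AlphaScreen. Buffer was PBS pH 7.4 with 0.01% Tween-20. Incubations ran 30 min at room temperature, with 10 ug/mL donor/acceptor beads.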
* = called active by the depositor; ? = inconclusive; / = not tested or not shown; ! = not confirmed by another sample; [ ] = remark or other dose. Calls come from the whole dose curve; as a rule, active = well fitted curve in the direction sought with a large enough effect; inconclusive = small, poorly fitted or top-dose-only effect, or another doubt; inactive = no such curve, though single readings can be large; an effect the other way counts as inactive or inconclusive. Potency is the fitted concentration of half-maximal effect.

SMILES	G9a inh	ALOX12 inh	JMJD2A Tudor	PLK1 PBD inh	BAZ2B inh	HP1b binding inh
O=c1[nH]c(=O)c2nnc(N/N=C/c3ccccc3F)nc2[nH]1	-5%	11%	-16%	-4%	-1%	43%
COc1cc(OC)c(OC)cc1CN1CCN(c2ccccc2OC)CC1	?	?	3.2µM*	-8%	?	?
CC1=C(C(=O)OC(C)C)C(c2cccc(F)c2)N2C(CC(=O)NCc3ccco3)=CSC2=N1 (stereo not given)	/	-1%	/	/	/	/
Cc1cc(C)cc(NC(=O)c2cnn(-c3ccccc3)c2C2CCNCC2)c1	40µM*	-8%	-22%	-17%	-27%	18%
Cc1ccccc1-n1c2nc(=O)n(C)c(=O)c-2cc2ccccc21	-32%	458%	6%	-4%	-2%	35%
CCCC(=O)Nc1ccc(NC(=O)c2ccccc2OC)cn1	-4%[59 µM]	-17%	6%	-1%	-4%	11%
Cc1ccc(NC(=O)CN(C)CC(=O)NC2(C#N)CCCCC2)cc1	/	-7%	/	/	/	/
COc1ccc2sc(-c3ccccc3OC)c(C#Cc3cncn3C)c2c1	/	9%	40µM*	0%	/	0%
Cc1cnc(C(=O)OCC(=O)NC(=O)c2ccccc2)cn1	45µM*	?	-14%	-2%	?	10%
CC(=O)c1cnc2c(-c3ccc(Cl)cc3)cnn2c1C	25%[59 µM]	-2%	-11%[11.4 µM]	30µM*	7%	-1%
CCn1c(OC)nc2c1c(=O)n(C)c(=O)n2C	/	-13%	4%	2%	-6%	16%
O=C(CNC(=O)c1ccccc1)Sc1ccccc1	/	-12%	10%	4.7µM*	/	89%
S=c1[nH]nc(COc2ccc(Cl)cc2)n1C1CCCCC1	?	?	-18%	-22%	15%	21%
COc1ccccc1-n1cnnc1SCC(=O)NC(C)c1ccc(-c2ccccc2)cc1 (stereo not given)	/	1.6µM*	/	/	/	/
Cc1cc(C)cc(NS(=O)(=O)c2ccc3c(c2)C(C)(C)C(=O)N3C)c1	/	4%	?	27µM*	?	20%
COc1cc(C2NC(C(=O)O)Cc3c2[nH]c2ccccc32)cc(OC)c1OC (stereo not given)	?	7%	56µM*	-7%	79µM*	-2%
c1ccc2c(Cc3c[nH]c4ccccc34)c[nH]c2c1	8.9µM*!	?	/	/	/	/
O=c1[nH][nH]cc1C=Nc1ccccc1O	65%[12.7 µM]	9%	-25%	1%	40µM*	50%
COc1ccc(-c2csc(Cc3nnc(N4CCOCC4)n3-c3ccccc3)n2)cc1	50µM*	8%	-21%	-6%	5%	19%
O=C(NNc1cc(Cl)cc(Cl)c1)c1cccs1	28µM*	?	-8%	-19%	-16%	46%
O=C1CCCN1CCCNCC(O)c1ccccc1 (stereo not given)	-2%	-9%	1µM*	4%	?	?
FC(F)(F)c1cccc(-c2cc3nc(NCCOc4ccccc4)ccn3n2)c1	/	-10%	/	-3%	/	/
Cc1nc(-c2ccc(Cl)cc2)n(Cc2ccccc2F)c(=O)c1CCO	/	-13%	/	/	/	/
Cc1ccc(C(=O)N2CCC3(C2)C(=O)N(C)c2ccccc23)cc1 (stereo not given)	/	41%[176 µM]	/	/	/	/
Clc1ccc(SCCn2ccnc2)cc1	32µM*	?	3.5µM*	-8%	56µM*	?
CCOc1ccc(NC(=O)c2c(NC(=O)CN3CCCC3)sc3c2CCC3)cc1	-12%	2%	-15%	-1%	?	16%
c1ccc(C2(CNc3ccccn3)CCCC2)cc1	50µM*	-9%	-10%	-3%	9%	29%
Cc1cc(C)nc(/N=C(\N)Nc2ccc3c(c2)OCCO3)n1	-8%	-6%	-15%	-13%	15%	55%
COC(=O)C1=C(C)NC(=O)C1(NC(=O)c1ccncc1)C(F)(F)F (stereo not given)	4%	0%	?	21µM*	4%	21%
COC(=O)c1ccccc1NC(=O)c1ccccc1N(C)S(=O)(=O)c1ccccc1	33%[59 µM]	-15%	-5%	-19%	-7%	52%

Source: PubChem
